Assay results taken from PubChem BioAssay (NCI).
Compounds without any hit were thinned out: in the full panel of roughly 83,000, 20% have a hit.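 Plates (96-well) were seeded with cells, treated with compound at one concentration, and incubated for 48 hours before percent growth was determined.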 Unmarked numbers belong to inactive results. Calls of active or inactive are those of the source. How the source made its calls: active means growth percent below 10; inactive means the rest.

Key:
Experiment in all cases: NCI-60 one-dose screen, 48 h (100 = growth as untreated, 0 = no growth, -100 = all killed)
Conditions in all cases: 10 µM unless noted
[1] = test system: DU-145 prostate
[2] = test system: K-562 leukemia
[3] = test system: MALME-3M melanoma
[4] = test system: MDA-MB-231 breast
[5] = test system: RXF 393 renal
[6] = test system: SF-268 CNS
[7] = test system: SF-295 CNS
[8] = test system: SF-539 CNS
[9] = test system: UACC-257 melanoma
[10] = test system: M14 melanoma

With COc1ccc(/C=C/C(=O)c2cc3c(N)c(C(=O)Nc4cccc(Cl)c4C)sc3nc2C)cc1 the growth [1] was 7.29% (active), the growth [2] was 13% and the growth [3] was 45.8%. For the same compound, the growth [4] was -12.3% (active), the growth [5] was -17.3% (active) and the growth [6] was 11.7%. For the same compound, the growth [7] was 13.1%, the growth [8] was -40.6% (active) and the growth [9] was 63%. The growth [10] was -6.38% (active).

With Oc1c(CN2CCC(N3CCCCC3)CC2)cc(Cc2cc(CN3CCC(N4CCCCC4)CC3)c(O)c3ncccc23)c2cccnc12 the growth [1] was 37.1%, the growth [2] was 5.46% (active) and the growth [3] was 15.4%. It also gave a growth [4] of 18.3%, a growth [5] of 57.5% and a growth [6] of 27.9%. For the same compound, the growth [7] was 31.1%, the growth [8] was -55.4% (active) and the growth [9] was 57.2%. The growth [10] was -26% (active).

Compound CS(=O)(=O)c1ccc(NC(=O)c2ccccc2)nc1 has a growth [1] of 108%, a growth [2] of 100% and a growth [3] of 108%. The growth [4] was 99.1%, the growth [5] was 106% and the growth [6] was 107%. For the same compound, the growth [7] was 106%, the growth [8] was 104% and the growth [9] was 95.6%. The growth [10] was 115%.

For CC(=O)Oc1ccc(OC(C)=O)c2ccccc12, the growth [1] was 116%, the growth [2] was 49.6% and the growth [3] was 107%. For the same compound, the growth [4] was -45.5% (active), the growth [5] was 87.1% and the growth [6] was 87.5%. It also gave a growth [7] of 105%, a growth [8] of 99.9% and a growth [9] of 78.1%. For the same compound, the growth [10] was 105%.

Work on O=C(N/N=C\c1cccc([N+](=O)[O-])c1)N/N=C/c1cccc([N+](=O)[O-])c1 yielded a growth [1] of 116%, a growth [2] of 99.4% and a growth [3] of 109%. The growth [4] was 100%, the growth [5] was 106% and the growth [6] was 102%. The growth [7] was 106%, the growth [8] was 111% and the growth [9] was 97.4%. The growth [10] was 113%.

O=C(NC1CC(F)C1)c1cc2cccnc2n1-c1ccc(Cl)c(Cl)c1 (stereo not given) showed a growth [1] of 106%, a growth [2] of 96.3% and a growth [3] of 113%. For the same compound, the growth [4] was 96.5%, the growth [5] was 102% and the growth [6] was 91.6%. It also gave a growth [7] of 95.1%, a growth [8] of 98% and a growth [9] of 96.9%. It also gave a growth [10] of 111%.

With COc1ccc2c(c1)/C(=N/c1n[nH]c(=S)s1)C(=O)N2 the growth [1] was 107%, the growth [2] was 82.9% and the growth [3] was 104%. For the same compound, the growth [4] was 87.8%, the growth [5] was 113% and the growth [6] was 98.8%. For the same compound, the growth [7] was 106%, the growth [8] was 87.4% and the growth [9] was 96.5%. For the same compound, the growth [10] was 103%.

CCCCCCCC/C=C\CCCCCCCCOc1ccc(CC(=O)NCC[N+]2(C)CCOCC2)cc1 gave a growth [1] of 88.5%, a growth [2] of 62.8% and a growth [3] of 80.9%. For the same compound, the growth [4] was 68%, the growth [5] was -38.6% (active) and the growth [6] was 70.2%. The growth [7] was 85.7%, the growth [8] was 81.1% and the growth [9] was 96.9%. It also gave a growth [10] of 81.4%.

Cn1c2c(c3ccc(Cl)c(Cl)c31)C(C#N)C(C)(C)NC2=O (stereo not given) gave a growth [1] of 106%, a growth [2] of 74.5% and a growth [3] of 90.4%. For the same compound, the growth [4] was 81.1%, the growth [5] was 76.4% and the growth [6] was 99.6%. It also gave a growth [7] of 76.1%, a growth [8] of 86.2% and a growth [9] of 77.4%. The growth [10] was 90.3%.

For O=c1c2ccccc2c(=O)c2c1sc1c(=O)c3ccc(O)cc3c(=O)c12, the growth [1] was -98.5% (active), the growth [2] was -11.6% (active) and the growth [3] was -96.5% (active). The growth [4] was -13.5% (active), the growth [5] was -84% (active) and the growth [6] was -32.1% (active). The growth [7] was -94.3% (active), the growth [8] was -97.1% (active) and the growth [9] was -95.2% (active). For the same compound, the growth [10] was -87.5% (active).

Cn1cc(-c2ccc(-c3cn(C)c4ccc(Cl)cc34)[nH]2)c2cc(Cl)ccc21 was tested, and the growth [1] was 32%, the growth [2] was -29.8% (active) and the growth [3] was -59.1% (active). The growth [4] was -48.5% (active), the growth [5] was -51.3% (active) and the growth [6] was -67.2% (active). The growth [7] was -15.1% (active), the growth [8] was -56.1% (active) and the growth [9] was -34.7% (active). For the same compound, the growth [10] was -75.2% (active).

In the case of CC1(C)CC2=C3C=C[C@@H]4[C@@]5(C)CCC(=O)C(C)(C)[C@@H]5CC[C@@]4(C)[C@]3(C)CC[C@@]2(C(=O)O)C[C@H]1O, the growth [1] is reported as 65%, the growth [2] is reported as 33.1% and the growth [3] is reported as 3.59% (active). For the same compound, the growth [4] was -8.81% (active), the growth [5] was 29.1% and the growth [6] was 32.6%. For the same compound, the growth [7] was 20.5%, the growth [8] was 34.8% and the growth [9] was 10.5%. It also gave a growth [10] of 17.6%.

With Nc1ccc(-c2csc(-n3[nH]c(=O)ccc3=O)n2)cc1 the growth [1] was 107%, the growth [2] was 103% and the growth [3] was 101%. The growth [4] was 101%, the growth [5] was 93.8% and the growth [6] was 102%. For the same compound, the growth [7] was 102%, the growth [8] was 105% and the growth [9] was 103%. It also gave a growth [10] of 96.2%.

With O=C(CSc1nnc(-c2cc(-c3ccccc3)nc3ccccc23)n1-c1ccccc1)Nc1ccc(C(=O)/C=C/c2ccc(Cl)cc2)cc1 the growth [1] was 94.6%, the growth [2] was 65.8% and the growth [3] was 99.5%. For the same compound, the growth [4] was 78.5%, the growth [5] was 103% and the growth [6] was 94.4%. The growth [7] was 97.9%, the growth [8] was 96.7% and the growth [9] was 103%. It also gave a growth [10] of 92.6%.

COc1ccc(-c2cc(-c3ccccc3)nc(N3CCN(CCNc4ccnc5cc(Cl)ccc45)CC3)n2)cc1 was tested, and the growth [1] was -33.4% (active), the growth [2] was 0.988% (active) and the growth [3] was -87.7% (active). For the same compound, the growth [4] was -82.4% (active), the growth [5] was -34.7% (active) and the growth [6] was -15.1% (active). For the same compound, the growth [7] was 82.7%, the growth [8] was -40% (active) and the growth [9] was -84.5% (active). For the same compound, the growth [10] was -70.9% (active).

Work on Cc1ccc(C)c2c(C)c(C(=O)Nc3cccc(-n4cccn4)c3)oc12 yielded a growth [1] of 76.5% [50 µM], a growth [2] of 37.1% [50 µM] and a growth [3] of 67.6% [50 µM]. The growth [4] was 76.9% [50 µM], the growth [5] was 79.6% [50 µM] and the growth [6] was 67.4% [50 µM]. The growth [7] was 66% [50 µM], the growth [8] was 85.2% [50 µM] and the growth [9] was 92.9% [50 µM]. For the same compound, the growth [10] was 63.5% [50 µM].

In the case of O=S(=O)(NCCNc1nccc(-c2c(-c3cccc(O)c3)nc3occn23)n1)c1ccc(Br)cc1, the growth [1] is reported as 44.8%, the growth [2] is reported as 17.2% and the growth [3] is reported as 15%. For the same compound, the growth [4] was 34.7%, the growth [5] was 28.8% and the growth [6] was 40.8%. The growth [7] was 78.3%, the growth [8] was 48.7% and the growth [9] was 20.8%. It also gave a growth [10] of 17.8%.

CN(C)CCN1C(=O)c2cccc3c(/C=C/CN4C(=O)c5cccc6cccc(c56)C4=O)ccc(c23)C1=O was tested, and the growth [1] was 113%, the growth [2] was -46.8% (active) and the growth [3] was -62.4% (active). The growth [4] was -57.4% (active), the growth [5] was 57% and the growth [6] was 101%. It also gave a growth [7] of 106%, a growth [8] of 92.8% and a growth [9] of 92%. For the same compound, the growth [10] was 77.9%.

In the case of Cc1c2ccncc2c(C)c2c1c1cc(CO)ccc1n2C, the growth [1] is reported as -2.14% (active), the growth [2] is reported as 6.77% (active) and the growth [3] is reported as -1.68% (active). The growth [4] was -8.51% (active), the growth [5] was 11.9% and the growth [6] was 14.4%. The growth [7] was 3.5% (active), the growth [8] was 17.2% and the growth [9] was -39.2% (active). For the same compound, the growth [10] was -22.9% (active).

With COc1cccc(Nc2ncnc3cc(NC(=O)CCl)ccc23)c1 the growth [1] was -74% (active), the growth [2] was -9.78% (active) and the growth [3] was -85.3% (active). For the same compound, the growth [4] was -69.4% (active), the growth [5] was -90.2% (active) and the growth [6] was -57.5% (active). For the same compound, the growth [7] was -19% (active), the growth [8] was -89.1% (active) and the growth [9] was 14%. The growth [10] was -78.4% (active).

Cc1nc2c(c(=O)[nH]1)C(c1ccccc1)c1ccc3ccccc3c1O2 (stereo not given) was tested, and the growth [1] was 56.2%, the growth [2] was 11.9% and the growth [3] was 60.9%. The growth [4] was 46.6%, the growth [5] was 27.6% and the growth [6] was 38.2%. The growth [7] was 22.8%, the growth [8] was 14.5% and the growth [9] was 34.5%. It also gave a growth [10] of 22.2%.

With COc1ccc(C(=O)Cn2c(C(=O)c3ccc(OC)cc3)nc3ccccc32)cc1 the growth [1] was 54.6%, the growth [2] was 7.61% (active) and the growth [3] was 37.2%. It also gave a growth [4] of 27.8%, a growth [5] of 20.4% and a growth [6] of 44.5%. For the same compound, the growth [7] was 1.78% (active), the growth [8] was 19.4% and the growth [9] was 48.5%. For the same compound, the growth [10] was -2.49% (active).

For O=C(Nc1ccccc1O)c1ccc(CNC(=O)c2ccsc2Nc2ccnc(C(F)(F)F)c2)cc1, the growth [1] was 30.6%, the growth [2] was 9.19% (active) and the growth [3] was 9.89% (active). For the same compound, the growth [4] was 39.1%, the growth [5] was 0.801% (active) and the growth [6] was 40.2%. The growth [7] was 2.43% (active), the growth [8] was 42.4% and the growth [9] was 6.92% (active). For the same compound, the growth [10] was 45.2%.

With COc1ccc(-c2ccc(-c3ccc(C(=N)N)nc3)s2)cc1Cl the growth [1] was -92.5% (active), the growth [2] was -29.8% (active) and the growth [3] was 74.1%. The growth [4] was -75.1% (active), the growth [5] was 56.8% and the growth [6] was -62.8% (active). The growth [7] was -78.4% (active), the growth [8] was -90.6% (active) and the growth [9] was 93.5%. The growth [10] was -40.6% (active).

With S=c1[nH]c(=S)c2c(-c3ccccc3)c(-c3ccccc3)oc2[nH]1 the growth [1] was 109%, the growth [2] was 80.2% and the growth [3] was 107%. It also gave a growth [4] of 99%, a growth [5] of 91.2% and a growth [6] of 104%. The growth [7] was 97.5%, the growth [8] was 98.3% and the growth [9] was 80.1%. The growth [10] was 105%.

In the case of COc1cccc(C(=O)NNc2nc(Cl)nc(Cl)n2)c1, the growth [1] is reported as 105%, the growth [2] is reported as 96.7% and the growth [3] is reported as 100%. It also gave a growth [4] of 104%, a growth [5] of 109% and a growth [6] of 103%. For the same compound, the growth [7] was 101%, the growth [8] was 100% and the growth [9] was 102%. For the same compound, the growth [10] was 102%.

CC/C=C\CCC/C=C1/C(=O)C=C[C@@H]1C/C=C\CCCC(=O)OC was tested, and the growth [1] was 60.4%, the growth [2] was 0.856% (active) and the growth [3] was 34.1%. For the same compound, the growth [4] was 15.3%, the growth [5] was 96.4% and the growth [6] was 31%. For the same compound, the growth [7] was 74.2%, the growth [8] was 95.4% and the growth [9] was 69.7%. The growth [10] was 1.66% (active).
